This note sets out measurements from PubChem BioAssay (Tox21).

Records with an inconclusive call do not appear. Unmarked numbers belong to inactive results. Activity calls are given as the source filed them. Unless noted, calls come from the whole dose curve; as a rule, active = well fitted curve in the direction sought with a large enough effect in the repeat runs; inconclusive = weak or mixed curves; inactive = no such curve, though single readings can be large; an effect the other way counts as inactive or inconclusive.

Experiment [1] can be described thus: qHTS assay to identify small molecule agonists of the peroxisome proliferator-activated receptor delta (PPARd) signaling pathway - cell viability counter screen (AID 743211). Note: nearly all actives have a fitted effect of over 55% in size. In short, it runs like this: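 Luminescent ATP viability assay (CellTiter-Glo, 30 min RT) in UAS-bla HEK293H cells carrying the PPAR delta reporter construct, 3000 cells/well, after a 17 h compound treatment at 37 C.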
In general terms: Quantitative high-throughput screening tests each substance at several concentrations.

Experiment [2] deals with Peroxisome proliferator-activated receptor delta (Homo sapiens) (UniProt Q03181). As to the kind of experiment: qHTS assay to identify small molecule agonists of the peroxisome proliferator-activated receptor delta (PPARd) signaling pathway (AID 743212; calls by dose curve). In short, it runs like this:
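Quantitative high-throughput agonist screen in a HEK293H beta-lactamase reporter line under UAS control. Compounds in DMSO, at 37 C. Fluorescence read after 2 h with FRET substrate at room temperature.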

For experiment [3] the target is unchanged. Description: qHTS assay to identify small molecule antagonists of the peroxisome proliferator-activated receptor delta (PPARd) signaling pathway (AID 743215; active = well fitted inhibition curve with a large enough effect in the signal ratio in the repeat runs, not every such curve was filed as active; the % refers to the signal ratio;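 note: cells stimulated with agonist L165041 at 300 nM final during compound exposure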; note: potency is the fitted concentration of half-maximal effect). In short, it runs like this:
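Inhibition of L165041-driven (300 nM final) PPARd signaling is scored in HEK293H UAS-bla cells. Exposure lasts 17 h at 37 C; beta-lactamase activity is then read by FRET substrate fluorescence after 2 h at room temperature.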

Experiment [4] concerns the target Bile acid receptor (Homo sapiens) (UniProt Q96RI1). Description: qHTS assay to identify small molecule antagonists of the farnesoid-X-receptor (FXR) signaling pathway (AID 743217; active = well fitted inhibition curve with a large enough effect in the signal ratio in the repeat runs, not every such curve was filed as active; the % refers to the signal ratio). In short, it runs like this: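 Antagonist mode against 50 uM (final) chenodeoxycholic acid stimulation in FXR-bla HEK 293T cells, 16 h at 37 °C. Inhibition detected as reduced beta-lactamase activity via LiveBLAzer B/G FRET fluorescence after 2 h at room temperature.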

Experiment [5] shares this target. As to the kind of experiment: qHTS assay to identify small molecule agonists of the farnesoid-X-receptor (FXR) signaling pathway (AID 743220; active = well fitted activation curve with a large enough effect in the signal ratio in the repeat runs, not every such curve was filed as active; the % refers to the signal ratio). In short, it runs like this: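 Beta-lactamase reporter under UAS control in GeneBLAzer FXR HEK 293T cells (5000/well) measured with LiveBLAzer FRET substrate after 2 h at room temperature. Compound exposure lasted 16 h at 37C.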

Experiment [6] can be described thus: qHTS assay to identify small molecule antagonists of the farnesoid-X-receptor (FXR) signaling pathway - cell viability counter screen (AID 743221; active = well fitted cell-killing curve with a large enough effect in the repeat runs, not every such curve was filed as active; note: nearly all actives have a fitted effect of over 50% in size). The procedure, abridged:
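In GeneBLAzer FXR-UAS-bla HEK 293T cells stimulated with 50 uM chenodeoxycholic acid (final), compounds acted for 16 h at 37 C. Viability was assessed afterwards by CellTiter-Glo luminescence.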

The target of experiment [7] is Vitamin D3 receptor (Homo sapiens) (UniProt P11473). As to the kind of experiment: qHTS assay to identify small molecule agonists of the vitamin D receptor (VDR) signaling pathway (AID 743222; calls by dose curve). The procedure, abridged: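 Quantitative HTS agonist-mode screen: compounds in DMSO were pin-transferred onto VDR-bla cells and incubated 16 h at 37C, 5% CO2. Reporter activity was detected with LiveBLAzer B/G FRET substrate after 2 h at room temperature.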

Experiment [8] is described as follows: qHTS assay to identify small molecule agonists of the farnesoid-X-receptor (FXR) signaling pathway - cell viability counter screen (AID 743218). Note: nearly all actives have a fitted effect of over 45% in size. In short, it runs like this:
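Cytotoxicity counter-screen run in parallel, same wells: FXR-UAS-bla HEK 293T cells dosed 16 h at 37 C, viability read by CellTiter-Glo luminescence after 30 min at room temperature.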

Experiment [9] is described as follows: qHTS assay to identify small molecule antagonists of the peroxisome proliferator-activated receptor delta (PPARd) signaling pathway - cell viability counter screen (AID 743213). Note: nearly all actives have a fitted effect of over 50% in size. The procedure, abridged: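 In this counter screen, HEK293H cells carrying a UAS-beta-lactamase reporter are co-treated with test compounds and 300 nM L165041 (final) for 17 h at 37 C; cell viability is quantified by CellTiter-Glo luminescence.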

Experiment [10] addresses Vitamin D3 receptor (Homo sapiens) (UniProt P11473). As to the kind of experiment: qHTS assay to identify small molecule antagonists of the vitamin D receptor (VDR) signaling pathway (AID 743223; active = well fitted inhibition curve with a large enough effect in the signal ratio in the repeat runs, not every such curve was filed as active; the % refers to the signal ratio). The procedure, abridged: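 Agonist 1alpha,25-dihydroxyvitamin D3 (3 nM in well) was added with each compound to VDR-bla cells preincubated 4 h. Cells stood 16 h at 37C, then FRET substrate 2 h at room temperature; fluorescence intensity recorded.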
% is set by controls: 0 for no effect and ±100 for the full control effect.

Chain of Vitamin D3 receptor (Homo sapiens) (P11473 whole entry, looked up): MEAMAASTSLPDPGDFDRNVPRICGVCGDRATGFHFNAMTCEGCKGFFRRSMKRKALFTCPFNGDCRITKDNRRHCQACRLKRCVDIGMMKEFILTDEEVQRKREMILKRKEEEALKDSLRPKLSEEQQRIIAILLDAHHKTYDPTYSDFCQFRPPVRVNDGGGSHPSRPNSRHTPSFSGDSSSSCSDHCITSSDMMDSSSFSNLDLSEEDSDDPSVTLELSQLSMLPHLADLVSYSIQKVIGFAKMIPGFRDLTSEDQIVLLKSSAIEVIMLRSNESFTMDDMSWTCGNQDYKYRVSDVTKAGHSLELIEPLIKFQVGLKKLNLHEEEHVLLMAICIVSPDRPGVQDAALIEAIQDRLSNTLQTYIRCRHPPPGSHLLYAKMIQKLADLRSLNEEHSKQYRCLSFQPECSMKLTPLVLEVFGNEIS
Chain of Bile acid receptor (Homo sapiens) (Q96RI1 whole entry, looked up): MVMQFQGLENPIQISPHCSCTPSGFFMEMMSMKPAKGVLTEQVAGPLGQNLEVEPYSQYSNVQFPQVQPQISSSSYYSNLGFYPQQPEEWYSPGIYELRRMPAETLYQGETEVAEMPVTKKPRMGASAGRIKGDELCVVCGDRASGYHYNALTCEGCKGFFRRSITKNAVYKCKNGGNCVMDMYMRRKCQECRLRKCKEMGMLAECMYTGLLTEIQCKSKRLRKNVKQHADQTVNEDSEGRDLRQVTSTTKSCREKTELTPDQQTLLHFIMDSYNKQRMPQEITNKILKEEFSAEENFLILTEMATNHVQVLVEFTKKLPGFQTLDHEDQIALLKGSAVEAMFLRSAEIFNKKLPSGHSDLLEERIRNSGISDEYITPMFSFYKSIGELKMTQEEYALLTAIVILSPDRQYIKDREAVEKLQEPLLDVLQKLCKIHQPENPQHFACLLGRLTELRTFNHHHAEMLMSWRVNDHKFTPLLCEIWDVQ
Chain of Peroxisome proliferator-activated receptor delta (Homo sapiens) (Q03181 whole entry, looked up): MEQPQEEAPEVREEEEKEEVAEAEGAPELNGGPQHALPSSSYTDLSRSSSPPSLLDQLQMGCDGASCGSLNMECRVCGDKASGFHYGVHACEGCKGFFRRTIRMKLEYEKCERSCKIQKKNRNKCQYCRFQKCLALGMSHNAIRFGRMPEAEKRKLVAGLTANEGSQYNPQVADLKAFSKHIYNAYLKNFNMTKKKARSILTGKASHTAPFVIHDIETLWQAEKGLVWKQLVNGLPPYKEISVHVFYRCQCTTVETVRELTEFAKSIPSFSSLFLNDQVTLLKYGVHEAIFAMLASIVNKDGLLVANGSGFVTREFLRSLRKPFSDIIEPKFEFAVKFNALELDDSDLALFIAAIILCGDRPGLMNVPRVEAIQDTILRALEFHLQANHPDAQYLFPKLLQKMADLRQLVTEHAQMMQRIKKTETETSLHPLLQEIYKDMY

As for `O=S(O)CO`, the Potency entry in experiment [1], in experiment [3] and in experiment [6] was “inactive” throughout. Also, the result in experiment [2], in experiment [4], in [5] and in [7] was inactive.

Regarding `O=C(O)CNC(=O)c1ccc([N+](=O)[O-])cc1`, the Potency entry in experiment [1], in experiment [3], in [8] and in experiment [6] was “inactive” throughout. The molecule was classed as inactive in experiment [2], in experiment [4], in [5] and in [7].

Consider `CCCCCCCCCCCC`, for which the Potency entry in [1], in experiment [9], in experiment [8] and in experiment [6] was “inactive” in each case.

Take `Cc1sccc1Br`: the Potency result in experiment [1], in [9], in [8] and in [6] was “inactive” each time. The outcome in [4], in experiment [5], in experiment [7] and in [10] was inactive.

For the molecule `NC(=O)COCCN1CCN(C(c2ccccc2)c2ccc(Cl)cc2)CC1` (centres undefined), the Potency entry in [1], in experiment [3] and in [6] was “inactive” in each case. Further, the call in experiment [2] and in experiment [10] was inactive.

Take `CC(=O)c1ccccc1O`: the Potency entry in [1], in experiment [9] and in experiment [6] was “inactive” throughout. For the same molecule, the call in [4], in experiment [5] and in experiment [10] was inactive.

For the molecule `Cc1ccc(Cl)cc1Cl`, the Potency result in experiment [1], in [9], in experiment [8] and in experiment [6] was “inactive” throughout. In [7], the result was inactive.

Turning to `CCN1CCC[C@H]1CNC(=O)c1c(O)c(Cl)cc(Cl)c1OC`, the Potency result in [1], in [8] and in [6] was “inactive” throughout. Further, in experiment [2], the molecule was classed as inactive.

As for `NCCc1cnc[nH]1`, the Potency result in [1], in experiment [9], in experiment [8] and in experiment [6] was “inactive” throughout.

With `Cc1cc2c(cc1S(N)(=O)=O)S(=O)(=O)CCC2`, the Potency entry in experiment [1], in [9], in experiment [3], in [8] and in experiment [6] was “inactive” in each case. In addition, in [4], the molecule was called inactive.

As to `O=C(O)c1ccccc1OP(=O)(O)O`, the Potency entry in experiment [1], in experiment [3], in experiment [8] and in experiment [6] was “inactive” throughout. The outcome in experiment [2] and in experiment [10] was inactive.

`Cc1nc2c([nH]1)c(=O)n(C)c(=O)n2Cc1ccco1`: the Potency entry in experiment [1], in experiment [9], in experiment [8] and in [6] was “inactive” each time. In addition, the call in experiment [4], in [5], in experiment [7] and in experiment [10] was inactive.

In the case of `O=C1CCCC(=O)C1`, the Potency result in experiment [1], in experiment [9] and in [6] was “inactive” in each case. The outcome in experiment [4], in [5] and in experiment [10] was inactive.

Take `CC(C)(O)C(=O)c1ccccc1`: the Potency result in [1] and in [6] was “inactive” throughout. The call in experiment [2], in experiment [4], in [5] and in experiment [7] was inactive.

With `CCn1ccnc1CC1COc2ccccc2O1` (centres undefined), the Potency entry in [1], in [3], in experiment [8] and in [6] was “inactive” throughout. For the same molecule, the molecule was classed as inactive in [2], in experiment [4] and in experiment [5].

Turning to `CC(C)(c1ccc(O)cc1)c1ccc(O)cc1`, the Potency entry in experiment [1], in experiment [8] and in [6] was “inactive” each time. The result in experiment [2] was inactive. Besides, the Potency in experiment [3] is 24.3 µM (active).

Take `COc1cc(C(=O)N2CCCCCCC2)cc(OC)c1OC`: the Potency result in [1], in experiment [3], in experiment [8] and in experiment [6] was “inactive” each time. Further, the result in experiment [2], in experiment [4], in experiment [5] and in experiment [7] was inactive.

Regarding `C[C@](N)(Cc1ccc(O)cc1)C(=O)O`, the activity change, negative = cytotoxicity is 3.74% [at 5.95 µM] in [1] and -5.83% [at 5.95 µM] in experiment [6]. In addition, the viability change, negative = cytotoxic in [9] is 17.6% [at 6.26 µM]; in [8], 17.1% [at 5.95 µM]. The activity change, negative = inhibition in experiment [4] was 3.49% [at 5.95 µM]. Further, in experiment [5], the activation was 1.44% [at 5.95 µM].

Regarding `CC(=O)CC(C)(C)C1CCCCC1`, in experiment [2], the call was inactive. Further, the Potency entry in [9], in experiment [3], in experiment [8] and in experiment [6] was “inactive” in each case.
